Sampled rows, rich in hits. Any-hit rate of the full collection: about 4.1%.
hgDAF-12 ag – hgDAF-12 agonism, primary luciferase screen. 370,000 compounds, 1.8% hits. HEK293 GAL4-hgDAF12 UAS-luciferase reporter, agonist luminescence; normalized to butyrate control. activation, % at 6.8 µM;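 active = activation above a cutoff set at the mean of all screened compounds plus 3 SD, cut at about 10% in these data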
DAX1 inh-1 – inhibitors of human orphan nuclear receptor DAX1 (NR0B1). HEK293 Gal4-DAX1 luciferase reporter, luminescence. 340,000 compounds, 0.99% hits. inhibition, % at 6.75 µM. AID 504766;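 active = inhibition above the mean over all tested compounds plus 3 SD, cut at about 4.2% in these data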;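 note: inhibition shows as a rise in luminescence from relieved DAX1 repression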
Target sequence (P51843 207-470 limits assumed): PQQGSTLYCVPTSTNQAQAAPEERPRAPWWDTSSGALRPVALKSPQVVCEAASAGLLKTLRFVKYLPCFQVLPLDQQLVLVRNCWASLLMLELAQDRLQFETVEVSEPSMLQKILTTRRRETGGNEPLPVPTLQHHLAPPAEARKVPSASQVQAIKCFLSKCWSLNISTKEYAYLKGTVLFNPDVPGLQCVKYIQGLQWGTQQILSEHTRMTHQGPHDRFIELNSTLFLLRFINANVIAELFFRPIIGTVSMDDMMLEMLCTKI
ssDAF12 agonist – activates DAF-12 receptor from parasite S. stercoralis; HEK293 ssDAF-12/GRIP1 lit1-tk-luc reporter, luminescence; % of 3 µM dafachronic acid response; AID 652126; activation, % at 6.8 µM; 370,000 compounds, 1% hits;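 active = activation above the mean over all tested compounds plus 3 SD, cut at about 0.9% in these data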
DAX1 inh-2 – blocks DAX1 repression of SF-1 activated StAR promoter. AID 652010. 370,000 compounds, 1.1% hits. inhibition, % at 6.8 µM. HEK293T StAR-luciferase reporter, SF-1/DAX-1 repression relief;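 active = inhibition above the mean over all tested compounds plus 3 SD, cut at about 3.6% in these data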;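 note: higher inhibition means more luminescence from relief of DAX-1 repression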
hcDAF12 agonist – H. contortus DAF-12 activation, primary screen; 370,000 compounds, 1.4% hits; HEK293 hcDAF-12 lit1-tk-luc reporter, luminescence; 0% DMSO, 100% Δ7-dafachronic acid; activation, % at 6.8 µM;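 active = activation above the mean of all tested compounds plus 3 SD, cut at about 5.5% in these data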
PolyA inh – blocks polyadenylation in yeast reporter cells | S. cerevisiae SKY197-pL101 polyadenylation reporter, beta-gal luminescence; efflux-impaired pdr1/pdr3 knockout yeast; score 100 = 6 SD above DMSO | activity score, % at 12 µM | 300,000 compounds, 0.02% hits;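 active = lowest replicate activity score at least 50, where 100 means six control SD above control mean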;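 note: yeast exposed to compound for 9 h at 30 °C; higher score means more reporter readthrough which indicates perturbed polyadenylation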
A number is an active result; n = inactive; x = not tested or not shown.

SMILES	hgDAF-12 ag	DAX1 inh-1	ssDAF12 agonist	DAX1 inh-2	hcDAF12 agonist	PolyA inh
COc1ccc(N(CC(=O)NCCSCc2cccc(Cl)c2)S(C)(=O)=O)cc1Cl	n	n	n	n	n	n
CCCCOCCCNC(=O)C[C@@H]1C[C@@]2(C(=O)OC)CC(C)(C)CC=C2N(CCc2ccc(OC)c(OC)c2)C1=O	n	x	n	n	n	x
CCOc1ccc2nc(SCc3ccccc3C#N)sc2c1	11	n	n	n	n	n
CCCn1c(-c2cccc([N+](=O)[O-])c2)nc2c1c(=O)[nH]c(=O)n2Cc1ccccc1	n	6.4	n	n	n	n
COc1ccc(NC(=S)Nc2cccc(C)n2)cc1	n	x	n	n	n	n
COCc1cc(=O)n2c([nH]c3ccccc32)c1C#N	n	n	1.2	n	n	n
O=C(CSc1ccccc1F)Nc1ccc2c(c1)OCO2	11	n	n	n	n	x
COc1cccc(CNC(=O)[C@H]2CCCN2C(=O)[C@H]2CCCN2C(=O)c2cccs2)c1	n	x	n	n	n	x
CC1(C(=O)NS(=O)(=O)c2ccc(F)cc2F)CCN1C(=O)c1ccccc1CCc1ccccc1 (stereo not drawn)	n	x	n	n	n	x
COc1ccc(C(=O)c2[nH]c(N)c(C(=O)NCCc3c[nH]c4ccccc34)c2-c2ccc(C(F)(F)F)cc2)cc1	n	x	1.9	n	n	x
Cc1ccc(NC(=O)C2CC2c2ccccc2)c([N+](=O)[O-])c1 (stereo not drawn)	n	6.0	n	n	n	n
O=C(Nc1ccccc1N1CCOCC1)c1cc2ccccc2o1	n	n	1.3	n	n	n
Cc1cccc(N2Cc3ccc(Br)cc3C2)c1	n	n	n	n	6.5	n
C[C@@H]1CN([C@@H](C)CO)C(=O)CCCn2cc(nn2)CO[C@H]1CN(C)C(=O)Nc1cccc(C(F)(F)F)c1	n	x	n	n	n	x
Nc1ccc(-c2nc3ccc(-c4nc5ccccc5o4)cc3[nH]2)cc1	n	n	n	n	n	n
CCOc1ccccc1NC(=O)Nc1ccc2c(c1)CCC2	n	n	n	3.6	n	n
CC(C)C[C@@H]1COc2cc(N3CCCC3)ccc2S(=O)(=O)N1	n	x	n	n	n	x
Cc1occc1C(=O)N/N=C/c1ccc(Br)s1	n	n	n	n	n	n
COc1ccc(Cc2c(-c3ccc(C#N)cc3)nc3c4ccccc4ccn23)c(C)c1	n	x	n	n	n	x
Cc1cc(C)nc(NC(=S)N2CCN(c3ccc(Cl)c(Cl)c3)CC2)c1	n	x	n	x	n	x
COc1ccc(-c2cc(-c3nnc(SCC(=O)Nc4ccc(OCc5ccccc5)cc4)n3N)[nH]n2)cc1	n	x	n	n	n	x
O=S(=O)(NCCc1ccccc1)c1ccc(-n2cnnn2)cc1	n	n	n	n	n	n
CC(=O)Nc1ccc(-c2csc(-c3cccnc3)n2)cc1	10.7	n	n	n	n	n
COc1cc(OC)c(NC(=S)NCc2ccc(F)cc2)cc1Cl	n	4.3	n	n	n	n
C=CC(=O)NC(C)(C)Cc1ccccc1	n	n	n	n	n	n
SMILES	hgDAF-12 ag	DAX1 inh-1	ssDAF12 agonist	DAX1 inh-2	hcDAF12 agonist	PolyA inh
Cc1cccc(-c2cccc3c4c([nH]c23)[C@@H]2C[C@H](N(C)C(=O)c3ccco3)[C@H]([C@H](C)O)CN2CC4)c1	n	x	n	n	n	x
C[C@@H](c1ccccc1)N1C[C@H](COCc2ccccc2)Oc2cc(N3CCC[C@H]3C(N)=O)ccc2S1(=O)=O	n	x	n	n	n	x
O=C(Nc1ccc(-c2ccccc2)cc1)c1ccccc1	n	n	n	n	n	n
O=C(CC(c1ccc(F)cc1)c1ccco1)Nc1nccs1 (stereo not drawn)	n	n	2.1	n	n	n
Cc1ccc(N=Nc2c(N)n(-c3ccccc3)[nH]c2=O)cc1	n	n	n	n	5.6	n
C=C1C(=O)[C@]23C[C@H]1CC[C@H]2[C@]1(C)[C@@H](O)CC[C@@](C)(C(=O)O)[C@H]1C[C@@H]3O	n	x	n	4.3	n	x
c1ccc(CN2CCN(c3cnc4ccccc4n3)CC2)cc1	n	n	n	n	n	n
O=c1[nH][nH]c2cc(=O)n(-c3cccc(C(F)(F)F)c3)nc12	n	n	5.2	n	n	n
CSCCC(c1nc2ccccc2[nH]1)n1c(-c2ccc3ncccc3c2)nc2ccccc21 (stereo not drawn)	10.8	x	n	n	n	x
COc1ccc(C(=O)N/N=C\c2ccoc2)cc1	n	n	n	n	n	n
Oc1cc2ccccc2cc1-c1n[nH]c(=S)o1	n	n	n	n	n	n
O=C(N1CCc2ccccc2C1)n1cc(C(O)(c2ccccc2)c2ccccc2)nn1	n	x	n	x	n	x
CCOC(=O)[C@]12CCCC=C1N(Cc1ccc(OC)cc1)C(=O)[C@@H]2CC(=O)NCCCCc1ccccc1	n	x	n	n	n	x
O=C(Nc1ccc2c(c1)OCCO2)c1cnn(-c2ccccc2)n1	n	n	n	4.2	n	x
COCc1cc(=O)n2[nH]c(C)c(-c3ccc(Cl)cc3)c2n1	13	n	n	n	n	x
C=CCCC1CN(Cc2ccc(OC)cc2)S(=O)(=O)c2c(cccc2N2CCCCC2)O1 (stereo not drawn)	n	x	n	n	n	x
O=C(OCc1ccccc1)[C@H](Cc1ccccc1)NC(=O)[C@@H]1CC=C[C@@H]2CCN(Cc3ccccc3)C(=O)[C@@H]21	n	x	n	x	n	x
O=C(O)c1ccccc1N/N=C/c1cc(Br)cc(Br)c1O	n	5.6	n	n	n	n
CC(C)Oc1ccc(N2CC(C(=O)Nc3ccc4c(c3)OCO4)CC2=O)cc1 (stereo not drawn)	n	n	1.4	n	n	n
Clc1ccc(Nc2nnc(-c3ccc4c(c3)OCO4)o2)cc1	n	x	n	3.9	n	x
ClC(CCN1CCN(Cc2ccccc2)CC1)c1ccccc1 (stereo not drawn)	n	5.7	n	n	n	n
COc1ccc(C2CC(c3cccs3)=NN2S(C)(=O)=O)cc1 (stereo not drawn)	n	n	n	n	n	n
O=C(CNc1ccccc1)N/N=C/c1ccc([N+](=O)[O-])cc1	n	n	1.6	n	n	n
CC(C)C1C(=O)N(Cc2cn(CC3CCCCC3)nn2)CCS(=O)(=O)N1Cc1ccc(-c2ccc(Cl)cc2)cc1 (stereo not drawn)	n	n	n	n	n	x
COc1ccc(Cn2c(C3CC3)nc3ccc(NC(=O)C4CC4)cc3c2=O)cc1	11	n	n	n	n	n
SMILES	hgDAF-12 ag	DAX1 inh-1	ssDAF12 agonist	DAX1 inh-2	hcDAF12 agonist	PolyA inh
CC(=O)c1cccc(NC(=S)NC(=O)c2ccccc2)c1	12	n	n	n	n	n
O=C(N/N=C/c1cc([N+](=O)[O-])ccc1O)NC12CC3CC(CC(C3)C1)C2	n	n	n	n	n	n
O=C(Nc1ccc2ncccc2c1)c1ccccc1Br	x	n	x	x	x	n
c1ccc(C[n+]2csc3ccccc32)cc1	n	n	1.1	n	n	n
CCCCOc1ccc(C(=O)N2CCNC(=O)C2CC(=O)OC(C)C)cc1 (stereo not drawn)	n	n	1.9	n	n	n
Cc1ccc(C(=O)Nc2cc([N+](=O)[O-])ccc2F)s1	n	5.8	n	n	n	n

From PubChem BioAssay
